Assay outcomes: PubChem, The Scripps Research Institute Molecular Screening Center
This is a sample that favours compounds with a hit; in the whole collection about 3.4% have one here.
FBW7 act: activators of human E3 ligase FBW7 | 650,000 tested, 0.13% active | normalized activity (activation), % at 26.1 µM | AlphaScreen FBW7–phospho-cyclin E peptide binding, activator screen | AID 1259310; in the data active = normalized activity above about 1.9%;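 also: purified mutant Fbw7 with reduced substrate affinity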
Target sequence (Q969H0 whole entry, looked up): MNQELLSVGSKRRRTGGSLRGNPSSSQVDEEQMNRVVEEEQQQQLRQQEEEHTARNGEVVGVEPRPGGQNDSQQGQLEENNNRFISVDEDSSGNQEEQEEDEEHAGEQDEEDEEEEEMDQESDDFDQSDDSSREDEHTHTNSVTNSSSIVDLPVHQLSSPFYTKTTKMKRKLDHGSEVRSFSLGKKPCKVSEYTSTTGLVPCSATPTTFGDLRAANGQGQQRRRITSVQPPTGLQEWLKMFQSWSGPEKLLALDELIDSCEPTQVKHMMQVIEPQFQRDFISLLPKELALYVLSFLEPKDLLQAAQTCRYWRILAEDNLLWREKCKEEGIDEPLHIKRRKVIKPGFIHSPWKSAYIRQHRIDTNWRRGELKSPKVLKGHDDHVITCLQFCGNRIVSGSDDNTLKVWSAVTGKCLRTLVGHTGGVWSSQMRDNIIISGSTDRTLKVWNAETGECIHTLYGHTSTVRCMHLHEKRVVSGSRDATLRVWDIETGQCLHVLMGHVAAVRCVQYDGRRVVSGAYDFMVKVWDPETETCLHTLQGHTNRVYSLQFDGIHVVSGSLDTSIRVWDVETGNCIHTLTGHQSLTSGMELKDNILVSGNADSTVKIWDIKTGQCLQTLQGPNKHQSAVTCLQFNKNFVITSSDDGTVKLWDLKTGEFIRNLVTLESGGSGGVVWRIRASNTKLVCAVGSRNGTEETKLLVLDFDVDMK
GPR151 ag: human GPR151 activation | 650,000 tested, 1% active | PathHunter beta-arrestin GPR151 cells, luminescence | Q8TDV0 | activation, % at 11.2 µM; in the data active = activation above about 4.9%
TEAD-YAP block: TEAD-YAP interaction inhibition; HEK-TIYL cells, TEAD-Gal4/YAP UAS-luciferase luminescence; inhibition, % at 9.12 µM; 640,000 tested, 1.4% active; AID 1259422; in the data active = inhibition above about 32%
MITF primary: blocks human microphthalmia-associated transcription factor | AlphaScreen MITF homodimerization, bead proximity signal | O75030 | AID 1259374 | 650,000 tested, 0.91% active | inhibition, % at 2.6 µM; in the data active = inhibition above about 50%
Each line names hits and unclear results; the compound was inactive in the other large screens.

COc1ccc(NC(=O)CNCCN2CCCCC2)cc1	none
COc1ccc2nc3c(cc2c1)c(N)nn3C(=O)c1ccc([N+](=O)[O-])cc1Cl	none
CC(=O)Nc1ccc(Nc2nc(-c3ccc(C(N)=O)cc3)nc3c2ncn3-c2ccsc2)cc1	TEAD-YAP block 39
O=c1cc(-c2ccccc2)nc2nn[nH]n12	none
COc1ccccc1CNC(=O)c1oc2ccc(S(=O)(=O)N3CCOCC3)cc2c1C	none
Cc1ccccc1OCC(=O)NNC(=O)C(c1ccccc1)c1ccccc1	none
Cc1cc(N2CCC(C)CC2)nc2ccc(NC(=O)CCC(=O)NCc3ccco3)cc12	none
COc1cc(/C=C2\SC(=S)N(Cc3ccco3)C2=O)ccc1OCC(=O)O	none
O=C1CCCN1CCCNc1nc(N2CCOCC2)nc2c1ncn2-c1ccccc1	TEAD-YAP block 66.9
O=C(CC(=O)Nc1ccc2nc3n(c(=O)c2c1)CCCCC3)Nc1ccc(F)c(Cl)c1	none
FC(F)(F)c1ccc(Cn2cnc3c(NC4CCN(Cc5ccccc5)CC4)nc(Nc4ccccc4)nc32)cc1	none
COc1ccc(Cl)cc1C(=O)NCc1ccccc1	none
CCC(C)NC(=O)c1cn(C2CCCCC2)c(=O)c2c1c1ccccc1n2C (stereo not drawn)	FBW7 act 2.3
Cc1cnc(Nc2ccc(-n3ccnc3)cc2)nc1Nc1ccc(N2CCOCC2)cc1	TEAD-YAP block 51
O=C/C=C/C1=C2OC3C=CC=CC3=CC2c2ccccc21 (stereo not drawn)	none
Nc1ccc2c(c1)C(=O)N(c1ccc(O)cc1)C2=O	none
Oc1c(C(Nc2ccccn2)c2ccc(Br)cc2)ccc2cccnc12 (stereo not drawn)	TEAD-YAP block 84
COc1ccc(O)c(C(=O)CC(=O)c2ccccc2)c1	TEAD-YAP block 55
O=C(Nc1ncc(Cc2ccccc2Cl)s1)c1cccc2ccccc12	TEAD-YAP block 35
CC(C)C(=O)Nc1ccc(NC(=O)c2ccco2)nc1	TEAD-YAP block 74
COc1cc(C(=O)Nc2ncc(Cc3ccccc3)s2)cc(OC)c1OC	TEAD-YAP block 53.4
Nc1ccc(C(=O)N(Cc2ccccc2)c2ccccc2)cc1	none
CCN1/C(=C/c2ccc3cc(OC)ccc3[n+]2CC)Sc2ccc(Cl)cc21	TEAD-YAP block 77
CCc1ccc(/C=N\NC(=O)C2CC(=O)N(c3ccc(OC)cc3)C2)cc1 (stereo not drawn)	TEAD-YAP block 47
Cc1csc(SCC(=O)N2CCC(CO)(Cc3ccccc3Cl)CC2)n1	none
COc1ccc(CCNc2nc(N3CCN(c4ccccn4)CC3)nc3c2ncn3-c2ccsc2)cc1	none
COc1cccc(/C=N/NC(=O)Cn2c3ccccc3c(=O)c3ccccc32)c1O	TEAD-YAP block 50
COC(=O)c1[nH]c2c(c1C)C(=O)CC(c1ccc(F)cc1)C2 (stereo not drawn)	TEAD-YAP block 40
COc1cccc(NC(=O)c2ccc(C)cc2)c1	TEAD-YAP block 62
c1ccc2sc(N3CCN(C4CCCCC4)CC3)nc2c1	TEAD-YAP block 69
CCCNc1nc(Nc2ccncc2)nc2c1ncn2-c1ccsc1	TEAD-YAP block 56
COc1ccc(OC)c(CNc2ncc(-c3cccc(Br)c3)n2C)c1	TEAD-YAP block 43
N#Cc1ccccc1NC(=O)c1cc(Br)ccc1Cl	none
CCc1c(C)sc(NC(=O)COc2ccc(Cl)cc2Cl)c1C(N)=O	none
Fc1cnc(Nc2ccc(Cn3ccnc3)cc2)nc1-c1cc(N2CCOCC2)cc(C(F)(F)F)c1	TEAD-YAP block 40
COc1cc(Nc2nc(NCCc3ccc(O)cc3)c3ncn(-c4ccsc4)c3n2)cc(OC)c1OC	TEAD-YAP block 36
CCN(CC)S(=O)(=O)c1cccc(C(=O)Nc2ccc(C#N)cc2)c1	TEAD-YAP block 47
COc1ccc(CC(=O)Nc2cc3cc(-c4cn[nH]c4)ccc3cn2)cc1	TEAD-YAP block 96
COc1cc(Nc2ccnc(-c3ccc(C(N)=O)cc3)n2)cc(OC)c1OC	TEAD-YAP block 50.9
Cc1ccc2nc(C)c(C(=O)N3CC(C)CC(C)C3)n2c1 (stereo not drawn)	FBW7 act 2.1
COc1cccc(Nc2cc(N3CCCCC3C)c3noc4c3c2C(=O)c2ccccc2-4)c1 (stereo not drawn)	MITF primary 69
Cc1cccc(C)c1NS(=O)(=O)c1cc(F)ccc1CN1C(=O)c2cccnc2C1=O	none
Clc1ccc(-n2cc(-c3ccccc3)c3c(NCCCN4CCOCC4)ncnc32)cc1	none
COc1cccc(/C=C2\SC(=S)N(CCCCCC(=O)O)C2=O)c1	TEAD-YAP block 65.7
COc1ccc(S(=O)(=O)N2Cc3ccccc3CC2C(=O)Nc2ccc(C)cc2)cc1 (stereo not drawn)	TEAD-YAP block 33
CC(=O)N(C1=C(N2CCCC2)C(=O)c2ccccc2C1=O)c1ccccc1C	TEAD-YAP block 92
O=S(=O)(NCc1cccnc1)c1ccc(Cc2ccc(S(=O)(=O)NCc3cccnc3)cc2)cc1	TEAD-YAP block 51
CCOC(=O)c1c(NC(C)=O)sc2c1CCN(C(C)C)C2	none
C=C(C)CNc1nc2nonc2nc1NC1CC1	none
COc1ccc(-c2nc(-c3cccs3)no2)cc1	TEAD-YAP block 75
Cc1ccc2c(c1)NC(=O)c1cc(NC(=O)c3ccccc3Br)ccc1O2	TEAD-YAP block 44
CCN1C(=O)CC(C(=O)Nc2cccc(OC)c2)SC1=Nc1cccc(Cl)c1 (stereo not drawn)	none
CC(=O)Nc1cccc(NC(=O)c2cn(-c3ccc(C)c(C)c3)c(=O)c3ccccc23)c1	TEAD-YAP block 44
CC(C)c1ccccc1OCCOCC(O)CN1CCN(c2ccccn2)CC1 (stereo not drawn)	none
CCc1ccc(C2NC(=O)NC3=C2C(=O)CCC3)cc1 (stereo not drawn)	none
CCOc1ccc(NC(=O)c2ccc(F)c(S(=O)(=O)N(CC)CC)c2)cc1	TEAD-YAP block 36.8
CCC(=O)Nc1ccc2[nH]c(C)cc2c1	none
COc1ccccc1C1CC(=O)c2c(ccc3ccccc23)N1 (stereo not drawn)	TEAD-YAP block 61
OCCNc1nc(Nc2ccccn2)nc2c1ncn2-c1ccccc1	TEAD-YAP block 33.7
Cc1nc2nc[nH]n2c(=O)c1CCC(=O)NC1CCCCC1	none
O=c1c2ccccc2nc(/C=C/c2cccc(C(F)(F)F)c2)n1-c1ccc(F)c(Cl)c1	none
COc1cc(C=C(C#N)C#N)ccc1OC(=O)c1cccs1	none
CC(NC(=O)c1cc(COc2ccc3ncccc3c2)on1)c1ccc(F)cc1 (stereo not drawn)	TEAD-YAP block 38
COc1ccc2nc3c(cc2c1)c(N)nn3C(=O)c1ccc(F)cc1	TEAD-YAP block 36
COc1ccc(OCC(=O)Nc2nccs2)cc1	TEAD-YAP block 68.3
Cc1cc2c(cc1S(=O)(=O)Nc1ccccn1)OCCN2C	none
Cc1cc(C)nc(SCC(=O)Nc2nc3ccccc3s2)n1	none
CCOC(=O)C1=C(C)NC(=O)NC1c1cc(Br)c(OCc2ccccc2)c(OC)c1 (stereo not drawn)	none
CCC(C(=O)Nc1ccc(S(=O)(=O)Nc2nccc(C)n2)cc1)c1ccccc1 (stereo not drawn)	none
